We go through seven compounds from PubChem BioAssay (EPA / NIEHS).

Some compounds were tested as several samples or in several runs, with calls that do not always agree. Activity calls are given as the source filed them. Rule for the calls: active = hit-call score of the fitted dose curve at least 0.9, where 1 is the maximum; inactive = score below 0.9.

The target of test [1] is CCAAT/enhancer-binding protein beta (Homo sapiens) (UniProt P17676). Description: ATG_C_EBP_CIS: Attagene CIS-FACTORIAL HepG2 Assay for human CCAAT/Enhancer Binding Protein (C/EBP) beta (AID 2282927). The conditions noted are these: HepG2 Attagene cis-factorial transcription factor reporter; actives raise or lower the signal. Summed up:
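Transiently transfected HepG2 (MRTU library, endogenous TF-driven promoters); 24 h dosing; total RNA → oligo(dT) RT → PCR → 6-FAM primer extension → HpaI digest → CE; fit bidirectionally vs DMSO.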

A short description of test [2]: ATG_CMV_CIS: Attagene CIS-FACTORIAL HepG2 Assay for human CMV (Internal Marker) (AID 2282928).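 Note: endpoint acts as a background internal control marker rather than a target.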 The conditions noted are these: HepG2 CMV promoter reporter, transcription factor profiling; actives raise or lower the signal. Summed up:
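Fluorescence intensity of RT-PCR-derived reporter fragments, resolved by capillary electrophoresis, gives the signal. HepG2 liver cells bearing transfected cis-element reporters were treated 24 h; activity in either direction was fit relative to DMSO-treated controls.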

A short description of test [3]: ATG_DR4_LXR_CIS: Attagene CIS-FACTORIAL HepG2 Assay for human Liver X Receptor (LXR), DR4 submotif (AID 2282929). The conditions noted are these: HepG2 Attagene DR4 cis-reporter, mRNA transcription; actives raise or lower the signal. Summed up: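 HepG2, transient MRTU transfection, cis-element (DR4) promoter; 24 h compound exposure; total RNA → oligo(dT) RT → PCR → 6-FAM primer extension → HpaI cut → CE. Gain/loss vs DMSO, bidirectional fit.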

Test [4] is described as follows: ATG_AP_1_CIS: Attagene CIS-FACTORIAL HepG2 Assay for human Activator Protein 1 (AP-1) (AID 2282931). Particulars: HepG2 Attagene cis-factorial AP-1 reporter mRNA; actives raise or lower the signal. Summed up: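 Transient MRTU transfection of HepG2 → 24 h chemical treatment → RNA isolation, RT-PCR, 6-FAM labelling, HpaI digest → capillary electrophoresis. Fit: bidirectional, DMSO negative control.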

Test [5] can be described thus: ATG_AP_2_CIS: Attagene CIS-FACTORIAL HepG2 Assay for human Activator Protein 2 (AP-2) (AID 2282932). Particulars: HepG2 AP-2 cis-reporter, Attagene transcription factor profiling; actives raise or lower the signal. Summed up: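 Read-out: fluorescent reporter mRNA via RT-PCR and capillary electrophoresis, 24 h post-dose in transiently transfected HepG2. Endogenous factors drive cis-promoter reporters; gain or loss of signal fitted bidirectionally against DMSO.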

Test [6] is described as follows: ATG_BRE_CIS: Attagene CIS-FACTORIAL HepG2 Assay for human Bone Morphogenetic Protein (BMP) Response Element (BRE) (AID 2282933). Particulars: HepG2 BMP response element reporter, Attagene transcription factor profiling; actives raise or lower the signal. Summed up: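 Endogenous transcription factor activity read in transiently transfected HepG2 cells after 24 h chemical exposure. Bidirectional curve fitting against DMSO; readout is reporter transcript level by RT-PCR with capillary electrophoresis of labelled products.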

In test [7] the target is Retinoic acid receptor alpha (Homo sapiens) (UniProt P10276). In words: ATG_DR5_RAR_CIS: Attagene CIS-FACTORIAL HepG2 Assay for human Retinoic Acid Receptor Alpha (RARE), DR5 submotif (AID 2282934). The conditions noted are these: HepG2 Attagene cis-factorial RARE DR5 reporter, mRNA; actives raise or lower the signal. Put shortly:
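Read-out: DR5-driven reporter transcript measured by RT-PCR, 6-FAM primer extension, HpaI digest and capillary electrophoresis. Human HepG2 liver cells carry transiently transfected cis-element reporter constructs; dosing lasts 24 h. Gain or loss of signal fitted against DMSO baseline.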

Test [8] addresses Transcription factor E2F1 (Homo sapiens) (UniProt Q01094). In words: ATG_E2F_CIS: Attagene CIS-FACTORIAL HepG2 Assay for human E2F Transcription Factor 1 (AID 2282935). Particulars: HepG2 Attagene cis-reporter, E2F reporter RNA transcripts; actives raise or lower the signal. Put shortly:
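Transient MRTU transfection of HepG2; 24 h compound exposure; RNA → oligo(dT) RT → PCR → FAM label → HpaI cut → CE fluorescence. Gain/loss of signal fit against DMSO.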

A short description of test [9]: ATG_E_Box_CIS: Attagene CIS-FACTORIAL HepG2 Assay for human Enhancer Box (E-box) (AID 2282936). Particulars: HepG2 E-box cis-reporter transcription, actives raise or lower the signal. Summed up:
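Transiently transfected HepG2, endogenous TF-driven reporters, 24 h dosing. Readout: RT-PCR plus capillary electrophoresis of fluorescent reporter fragments. Gain or loss of signal fitted bidirectionally against DMSO baseline.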

A short description of test [10]: ATG_M_61_CIS: Attagene CIS-FACTORIAL HepG2 Assay for M61 Transcription Factor (Internal Marker) (AID 2282937). Particulars: HepG2 Attagene CIS-FACTORIAL M61 internal marker reporter; actives raise or lower the signal. Summed up:
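Human liver HepG2, transient MRTU transfection (cis promoter elements), 24 h compound. Total RNA → oligo(dT) RT → PCR → FAM label → HpaI → CE. Internal background marker; bidirectional fitting, DMSO = baseline.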

The nature of test [11]: ATG_EGR_CIS: Attagene CIS-FACTORIAL HepG2 Assay for human Early Growth Response 1 (EGR1) (AID 2282938). Particulars: HepG2 Attagene CIS-FACTORIAL EGR reporter mRNA; actives raise or lower the signal. Put shortly:
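Transient transfection of human HepG2 with multiple cis-regulated reporter units, chemical exposure 24 h, total RNA isolated. Reverse transcription, PCR, fluorescent labelling and capillary electrophoresis quantify reporter transcripts; activity fitted bidirectionally against DMSO.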

A short description of test [12]: ATG_M_19_CIS: Attagene CIS-FACTORIAL HepG2 Assay for M19 Transcription Factor (Internal Marker) (AID 2282939). The conditions noted are these: HepG2 Attagene CIS-FACTORIAL M19 internal marker reporter; actives raise or lower the signal. Put shortly:
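Internal marker readout, fitted in both directions against DMSO, from HepG2 cells carrying transfected cis-element reporter constructs; RT-PCR and capillary electrophoresis of reporter mRNA after 24 h exposure.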

The nature of test [13]: ATG_ERE_CIS: Attagene CIS-FACTORIAL HepG2 Assay for Estrogen Response Element (ERE) (AID 2282940). The conditions noted are these: HepG2 ERE cis-reporter, Attagene RNA transcript; actives raise or lower the signal. Put shortly:
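After 24 h compound treatment, RNA from transfected HepG2 cells was reverse-transcribed, reporter cDNA PCR-amplified, FAM-labelled, HpaI-cut and resolved by capillary electrophoresis. ERE-driven cis reporter transcripts reflect endogenous factors; gain or loss scored against DMSO.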

The nature of test [14]: ATG_Ets_CIS: Attagene CIS-FACTORIAL HepG2 Assay for human Erythroblast Transformation Specific (ETS) (AID 2282941). The conditions noted are these: HepG2 ETS cis-reporter transcription, actives raise or lower the signal. Put shortly:
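Multiplexed reporter transcript profiling: HepG2, 24 h treatment, total RNA to cDNA, PCR, 6-FAM labelling, HpaI cut, capillary electrophoresis. Gain- or loss-of-signal fitted against DMSO.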

The target in test [15] is Hepatocyte nuclear factor 3-beta (Homo sapiens) (UniProt Q9Y261). In words: ATG_FoxA2_CIS: Attagene CIS-FACTORIAL HepG2 Assay for human Forkhead box A2 (FOXA2) (AID 2282942). The conditions noted are these: HepG2 cis-reporter transcription factor activity, 24 h; actives raise or lower the signal. Put shortly:
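Transient MRTU transfection of HepG2 liver cells; 24 h treatment; total RNA → oligo(dT) RT → PCR → FAM primer extension → HpaI cut → CE. Bidirectional fit vs DMSO.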

The nature of test [16]: ATG_FoxO_CIS: Attagene CIS-FACTORIAL HepG2 Assay for human Forkhead box O (FoxO) (AID 2282943). Particulars: HepG2 Attagene cis-reporter, FoxO element, mRNA; actives raise or lower the signal. Summed up:
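Read-out: fluorescence of 6-FAM-labelled reporter cDNA fragments resolved by capillary electrophoresis. Transiently transfected HepG2 cells were dosed for 24 h; activity fitted in both directions relative to DMSO controls.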

Test [17] is described as follows: ATG_GATA_CIS: Attagene CIS-FACTORIAL HepG2 Assay for human GATA Binding Protein (AID 2282944). Particulars: HepG2 GATA cis-element reporter, Attagene multiplex mRNA; actives raise or lower the signal. Put shortly:
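Reporter transcripts from a GATA cis-regulated unit, among multiplexed reporters in transfected HepG2 cells, were measured by RT-PCR with capillary electrophoresis after 24 h dosing. Induction or loss scored relative to DMSO.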

Test [18] is described as follows: ATG_GLI_CIS: Attagene CIS-FACTORIAL HepG2 Assay for human Zinc Finger Protein GLI1 (AID 2282945). Particulars: HepG2, Attagene cis-factorial reporter mRNA, GLI element; actives raise or lower the signal. Put shortly: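 Transiently transfected HepG2 cells report endogenous transcription factor activity via cis-element-driven reporter units. After 24 h compound exposure, reporter mRNA was measured by RT-PCR with capillary electrophoresis; bidirectional fitting against DMSO baseline.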

Test [19] addresses Bile acid receptor (Homo sapiens) (UniProt Q96RI1). Description: ATG_IR1_CIS: Attagene CIS-FACTORIAL HepG2 Assay for human Nuclear Receptor Subfamily 1 Group H Member 4 (NR1H4), IR1 submotif (AID 2282946). Particulars: IR1 reporter transcription, actives raise or lower the signal. Summed up: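 Fluorescence of capillary-separated, HpaI-digested RT-PCR reporter products gave IR1-element mRNA induction in HepG2 cells 24 h after dosing. Endogenous transcription factors drove the cis-regulated reporters; activity was fitted bidirectionally against DMSO.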

Hepatocyte nuclear factor 3-beta (Homo sapiens), sequence (Q9Y261 whole entry, looked up): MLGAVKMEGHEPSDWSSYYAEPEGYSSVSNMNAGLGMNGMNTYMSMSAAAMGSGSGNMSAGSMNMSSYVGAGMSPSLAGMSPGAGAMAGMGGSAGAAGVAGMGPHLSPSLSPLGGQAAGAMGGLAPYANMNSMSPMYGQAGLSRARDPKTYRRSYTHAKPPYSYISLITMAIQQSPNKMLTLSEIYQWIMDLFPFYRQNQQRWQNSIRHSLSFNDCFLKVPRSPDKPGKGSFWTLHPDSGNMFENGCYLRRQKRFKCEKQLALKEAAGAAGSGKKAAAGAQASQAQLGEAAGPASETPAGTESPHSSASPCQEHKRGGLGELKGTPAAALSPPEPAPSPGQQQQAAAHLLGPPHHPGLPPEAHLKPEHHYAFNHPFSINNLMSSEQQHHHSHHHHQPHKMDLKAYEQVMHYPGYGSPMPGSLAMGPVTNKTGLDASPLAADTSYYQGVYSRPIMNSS
CCAAT/enhancer-binding protein beta (Homo sapiens), sequence (P17676 whole entry, looked up): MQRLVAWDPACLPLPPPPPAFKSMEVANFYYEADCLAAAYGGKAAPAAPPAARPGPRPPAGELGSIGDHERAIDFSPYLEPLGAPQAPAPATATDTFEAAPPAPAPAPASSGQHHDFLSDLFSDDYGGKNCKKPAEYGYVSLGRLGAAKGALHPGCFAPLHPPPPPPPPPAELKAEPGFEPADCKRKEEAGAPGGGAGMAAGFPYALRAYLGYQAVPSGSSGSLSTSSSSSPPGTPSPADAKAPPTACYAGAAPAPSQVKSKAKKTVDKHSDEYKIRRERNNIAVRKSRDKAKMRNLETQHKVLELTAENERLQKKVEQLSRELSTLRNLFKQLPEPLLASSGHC
Transcription factor E2F1 (Homo sapiens), sequence (Q01094 whole entry, looked up): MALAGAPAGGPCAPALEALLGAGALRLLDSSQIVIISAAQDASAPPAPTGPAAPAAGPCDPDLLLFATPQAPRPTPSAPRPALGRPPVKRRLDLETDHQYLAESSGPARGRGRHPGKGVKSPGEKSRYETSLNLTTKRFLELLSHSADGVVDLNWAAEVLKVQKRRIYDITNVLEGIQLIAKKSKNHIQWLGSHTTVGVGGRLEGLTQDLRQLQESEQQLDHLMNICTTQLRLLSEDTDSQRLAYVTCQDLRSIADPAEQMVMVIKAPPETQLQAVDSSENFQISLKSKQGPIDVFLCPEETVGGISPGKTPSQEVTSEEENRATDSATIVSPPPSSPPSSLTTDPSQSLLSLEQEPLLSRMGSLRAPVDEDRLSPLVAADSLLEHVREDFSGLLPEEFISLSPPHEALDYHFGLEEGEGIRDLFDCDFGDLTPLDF
Bile acid receptor (Homo sapiens), sequence (Q96RI1 whole entry, looked up): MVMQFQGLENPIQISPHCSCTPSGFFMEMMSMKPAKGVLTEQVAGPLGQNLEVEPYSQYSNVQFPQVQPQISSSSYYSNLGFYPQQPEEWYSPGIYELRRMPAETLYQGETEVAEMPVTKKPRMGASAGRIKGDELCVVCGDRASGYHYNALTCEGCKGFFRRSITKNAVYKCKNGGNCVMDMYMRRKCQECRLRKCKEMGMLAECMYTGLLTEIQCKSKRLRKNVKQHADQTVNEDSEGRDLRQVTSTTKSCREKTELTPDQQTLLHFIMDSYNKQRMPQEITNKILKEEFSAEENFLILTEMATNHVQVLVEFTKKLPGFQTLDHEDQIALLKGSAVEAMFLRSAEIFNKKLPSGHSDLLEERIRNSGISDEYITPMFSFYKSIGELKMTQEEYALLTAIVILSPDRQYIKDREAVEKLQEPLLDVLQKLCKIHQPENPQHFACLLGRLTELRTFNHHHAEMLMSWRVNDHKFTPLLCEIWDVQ
Retinoic acid receptor alpha (Homo sapiens), sequence (P10276 whole entry, looked up): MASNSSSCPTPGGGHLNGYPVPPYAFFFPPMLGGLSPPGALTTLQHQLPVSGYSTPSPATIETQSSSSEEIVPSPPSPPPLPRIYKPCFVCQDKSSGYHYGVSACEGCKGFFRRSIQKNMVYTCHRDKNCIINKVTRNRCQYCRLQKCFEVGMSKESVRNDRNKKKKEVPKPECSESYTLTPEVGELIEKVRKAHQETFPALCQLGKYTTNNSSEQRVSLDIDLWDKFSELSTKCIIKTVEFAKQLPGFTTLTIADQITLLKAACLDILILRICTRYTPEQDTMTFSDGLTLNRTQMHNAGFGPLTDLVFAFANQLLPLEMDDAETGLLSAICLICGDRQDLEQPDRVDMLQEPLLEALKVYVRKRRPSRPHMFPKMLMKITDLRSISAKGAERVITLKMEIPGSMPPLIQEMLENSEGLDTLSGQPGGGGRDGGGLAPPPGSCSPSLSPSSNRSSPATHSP

Consider `CCCOC(=O)c1ccc(C(=O)OCCC)nc1`, for which the result in [1], in [2], in test [3], in test [4], in test [5] and in test [6] was inactive. The outcome in test [7], in [8], in [9], in test [10], in test [11] and in test [12] was inactive. In addition, the call in test [13], in [14], in test [15], in test [16], in test [17] and in test [18] was inactive. In test [19], the outcome was inactive.
Consider `CCCCC(CC)COC(=O)c1ccccc1C(=O)O` (stereo unspecified), for which the outcome in test [1], in test [2], in [3], in test [4], in test [6] and in [8] was inactive. Besides, the outcome in [9], in test [10], in test [11], in [12], in test [14] and in test [15] was inactive. In addition, the result in test [16], in [17] and in test [18] was inactive.
Take `CCCCCCC(C)OC(=O)COc1nc(F)c(Cl)c(N)c1Cl` (stereo unspecified): the outcome in test [1], in [2], in test [3], in test [4], in [6] and in test [8] was inactive. In addition, the outcome in [9], in test [10], in test [11], in test [12], in test [14] and in [15] was inactive. The outcome in [16], in [17] and in test [18] was inactive.
For the compound `c1ccc(Nc2ccccc2)cc1`, the result in [1], in test [2], in [3], in [4], in test [6] and in [7] was inactive. Besides, the call in test [8], in [9], in test [10], in test [11], in test [12] and in test [14] was inactive. For the same compound, the compound was called inactive in [15], in test [16], in [17] and in test [18]. Further, the AC50 in test [6] is 16.6 µM (active).
For the compound `CCCN(CCC)C(=O)SCC`, the outcome in [1], in test [2], in test [3], in test [4], in test [6] and in test [8] was inactive. Moreover, the outcome in test [9], in test [10], in test [11], in test [12], in test [13] and in [14] was inactive. In addition, the outcome in test [15], in [16], in test [17] and in test [18] was inactive.
For the compound `COC(=O)CSc1cc(N=c2sc(=O)n3n2CCCC3)c(F)cc1Cl`, the outcome in [1], in test [2], in [3], in [4], in [5] and in [6] was inactive. For the same compound, the compound was called inactive in test [8], in test [9], in test [10], in test [11], in [12] and in test [14]. Further, the call in test [15], in [16], in test [17], in test [18] and in [19] was inactive.
Regarding `CCOC(=O)[C@H](C)Oc1ccc(Oc2nc3ccc(Cl)cc3o2)cc1`, the outcome in [1], in test [2], in test [3], in test [4], in test [6] and in test [7] was inactive. The call in test [8], in test [9], in test [10], in [11], in test [12] and in test [14] was inactive. The compound was called inactive in test [15], in [16], in test [17], in [18] and in test [19].

The AC50 is the midpoint of the concentration-response curve, whichever way the signal moves.
